From PubChem BioAssay (NCI)
The panel holds about 83,000 compounds, 20% with a hit somewhere; the sample as a whole holds those more often.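 Treatment: one concentration, 48 hours, 96-well format. Scoring: percent growth, with anything below 10 considered active.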 Values without a mark were called inactive. Activity calls are given as the source filed them.

System: SN12C renal
Assay: NCI-60 one-dose screen, 48 h (100 = growth as untreated, 0 = no growth, -100 = all killed)
Details: 10 µM unless noted
Method: Growth inhibition of the SN12C human tumor cell line is measured as a screen for anti-cancer activity. Cells are grown in 96 well plates and exposed to the test compound for 48 hours. Compounds are tested at a single concentration, which is 10^-5 M for most compounds. The reported endpoint is percent growth (GI% or GIPRCNT), where numbers from 0 - 100% represent growth inhibition, and numbers from -100% - 0 represent cell death. For example, a value of 40 represents 60% growth inhibition. A value of 0 means no net growth occurred over the course of the experiment. A value of -40 indicates 40% of cells at the beginning of the experiment died by the end of the experiment. A value of -100 means all cells are dead at the end of the experiment.
NCI-60 Human Tumor Cell Lines Screen was performed using the standard one-dose NCI protocol, which is described in more detail at https://dtp.cancer.gov/discovery_development/nci-60/default.htm.
Compounds with GIPRCNT values below 10 were considered active. Activity score was based on GIPRCNT using the following formula: […]
Score is 0 for GIPRCNT values of 100 or above, 50 for GIPRCNT values of 0, and 100 for GIPRCNT values of -100.

Row | SMILES | growth
1 | Cc1ccc(Nc2nc(N)c3ccccc3n2)cc1Cl | 65.4%
2 | O=C(NC1CCCCC1)C(c1cccs1)N(CCc1ccccc1)C(=O)c1ccco1 (stereo not given) | 92.2%
3 | O=c1oc2ccc(Br)cc2c(=O)n1-c1ccc(I)cc1F | -1.37% (active)
4 | COc1cc(/C(C#N)=C/c2nc3c(N4CCOCC4)nc(Cl)nc3n2C)cc(OC)c1OC | 14.9%
5 | Fc1cccc(COc2ccc(Nc3ncnc4onc(-c5ccccc5)c34)cc2)c1 | 22.3%
6 | Cn1c2c(c(=O)[nH]c1=O)NC1=C(C(=O)c3ccccc31)C1(C=C(O)c3ccccc31)N2 (stereo not given) | 108%
7 | COc1cc(C(C)n2cc(-c3ccccc3)nn2)ccc1OC1CCCCC1 (stereo not given) | 67.7%
8 | COc1cc(C2C3=C(COC3=O)N(CCO)c3cc4c(cc32)CCC4)cc(OC)c1O (stereo not given) | 33.5%
9 | COc1ccc(Nc2nc(N/N=C/c3ccc(O)cc3)nc(Nc3ccc([N+](=O)[O-])cc3)n2)cc1 | 103%
10 | COc1ccc(OC)c(/C=C/C(=O)c2c(C)nc3ccccc3c2/C=C/c2ccccc2)c1 | 58.1%
11 | O=C1c2ccccc2C(=O)c2c1ccc1[nH]c(CCl)nc21 | -1.77% (active)
12 | COCCN(C(=O)Cc1cccs1)C(C(=O)NCc1ccc(OC)cc1)c1ccc(C(C)C)cc1 (stereo not given) | 89.9%
13 | CCN1C(=O)N(CC)C2Nn3c(s/c(=C\c4ccccc4F)c3=O)=NC21 (stereo not given) | 53.5%
14 | O=C1c2cc(Cl)ccc2Oc2cc([N+](=O)[O-])ccc2N1c1ccc(F)cc1F | 101%
15 | O=C(NCc1ccco1)C1CN(c2ccc(Cl)cc2)N(c2ccc(Cl)cc2)C1=O (stereo not given) | 62.9%
16 | COc1ccc(-c2c(-c3ccc(OC)c(O)c3)cnc3ncnn23)cc1 | 105%
17 | Cc1c(-c2csc(-n3nc(C(F)(F)F)cc3C(F)(F)F)n2)no[n+]1[O-] | 95.7%
18 | COc1cc(NC(=O)CCSc2nc3ccccc3c(=O)n2CCc2ccccn2)cc(OC)c1OC | 92.8%
19 | O=C(NCCCN1CCC(N2CCCCC2)CC1)C1=Cc2cc(Br)ccc2OC1 | 57.7%
20 | O=c1cc(-c2ccccc2)oc2cc(OCc3cn(Cc4ccc(F)cc4)nn3)cc(OCc3cn(Cc4ccc(F)cc4)nn3)c12 | 38.7%

Row | SMILES | growth
21 | O=c1oc2ccc(-c3ccc(F)cc3F)cc2c(=O)n1-c1ccc(Cl)c(C(F)(F)F)c1 | 11.2%
22 | O=C(CSc1ncccc1C(=O)O)Nc1ccc(Oc2ccccc2)cc1 | 102%
23 | Cc1ccc2sc3c(NCCCNCCO)nc4ccccc4c3c(=O)c2c1 | 72.8%
24 | COc1nccc2cc3c(=O)n4c(cc5ccccc54)c(=O)n3c12 | 95.7%
25 | FC(F)(F)c1cccc(Nc2nc3ccccc3nc2Nc2cccc(C(F)(F)F)c2)c1 | 32.3%
26 | O=C(NN1C(=O)CSC1c1ccc(Cl)cc1)c1[nH]c2ccc(F)cc2c1-c1ccccc1 (stereo not given) | 44.1%
27 | Cc1ccc(S(=O)(=O)c2c(COC(=O)c3cccc(C)c3)c(-c3ccccc3)nn2C)cc1 | 89.1%
28 | Oc1c(C(Nc2ccccn2)c2cccc(Oc3ccccc3)c2)ccc2cccnc12 (stereo not given) | -89.4% (active)
29 | CN(CCc1ccccc1)C(=S)N(C(=O)c1ccc([N+](=O)[O-])cc1)c1ccc(Cl)cc1 | 89%
30 | COc1ccc(C2=C(c3cccc(OC)c3)C(=O)c3ccc(C)nc3C2=O)cc1 | 40.6%
31 | OC(CNC1CCCCC1)Cn1c2ccc(I)cc2c2cc(I)ccc21 (stereo not given) | 70.1%
32 | COc1cc(/C=C2\CN(C)C/C(=C\c3cc(CN4CCCCC4)c(O)c(OC)c3)C2=O)cc(CN2CCCCC2)c1O | 38.2%
33 | CCOc1c(Br)cc(C2C(C(=O)OC)=CN(C)C=C2C(=O)OC)cc1OC | 78%
34 | CCCN1C(=O)N(CCC)C2C1NN=c1s/c(=C3\C(=O)N(C(C)C)c4ccccc43)c(=O)n12 (stereo not given) | 65.9%
35 | COc1cc(-c2c3c(c(Br)n2Cc2ccccc2)-c2nc(N)sc2CC3)cc(OC)c1OC | 85.7%
36 | COc1ccc(C2=Nn3c(NN)nnc3SC2)cc1 | 101%
37 | CCOC(=O)C1=CN(C)C=C(C(=O)OCC)C1c1cc(Br)c(OCC)c(OC)c1 | 56.5%
38 | COc1ccc(S(=O)(=O)N(Cc2ccc3c(n2)C=CC(C)(C)O3)C2CCC2)cc1OC | 6.9% (active)
39 | CC1=CCC(OC(=O)C(C)(C)CCC(O)(C(=O)OC2(C(C)C)CCC3(C)OC3C2)C(C)C)(C(C)C)CC1 (stereo not given) | -43.8% (active)
40 | c1ccc2cc3c(Nc4ccc(N5CCOCC5)cc4)ccnc3cc2c1 | 94.5%
